Drawing on PubChem BioAssay (NCATS), this text covers Potency, max response and outcome for 13 molecules.

In one test the test system is GB4. Kind of test: qHTS profiling for inhibitors of Plasmodium falciparum proliferation (AID 504749). The settings on record: P. falciparum in erythrocytes, SYBR Green DNA, 72 h; series mostly up to 28.7 µM. A digest of the protocol: (§1)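 Fluorescence of SYBR Green-bound parasite DNA, read at 485/535 nm, served as the growth measure. Infected erythrocytes were cultured with compound 72 h; artemisinin (0.29 uM) and DMSO wells defined the normalization range.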
(In general: Quantitative high-throughput screening tests each substance at several concentrations.)

Another test has as its system HB3. Described as above. The conditions noted are these: P. falciparum in erythrocytes, SYBR Green DNA, 72 h; series mostly up to 28.7 µM. The method, boiled down:
as §1

The test system of another test is ICS. The description is as above. The conditions noted are these: P. falciparum in erythrocytes, SYBR Green DNA, 72 h; series mostly up to 28.7 µM. A digest of the protocol:
as §1

Another test deals with JCK. The description is as above. The settings on record: P. falciparum in erythrocytes, SYBR Green DNA, 72 h; series mostly up to 28.7 µM. A digest of the protocol: as §1
The next test has as its system PAD. The test is described as above. The conditions noted are these: P. falciparum in erythrocytes, SYBR Green DNA, 72 h; series mostly up to 28.7 µM. The method, boiled down: as §1
Another test relates to PC15. The test is described as above. The settings on record: P. falciparum in erythrocytes, SYBR Green DNA, 72 h; series mostly up to 28.7 µM. A digest of the protocol: as §1
The test system of another test is PC26. Described as above. The conditions noted are these: P. falciparum in erythrocytes, SYBR Green DNA, 72 h; series mostly up to 28.7 µM. The method, boiled down: as §1
A further test deals with PC49. The test is described as above. The conditions noted are these: P. falciparum in erythrocytes, SYBR Green DNA, 72 h; series mostly up to 28.7 µM. A digest of the protocol: as §1
The next test deals with W2. The description is as above. The settings on record: P. falciparum in erythrocytes, SYBR Green DNA, 72 h; series mostly up to 28.7 µM. A digest of the protocol:
as §1

The subject of another test is CRL-7250. Kind of test: Cytotoxic Profiling of Annotated Libraries Using Quantitative High-Throughput Screening (AID 1296008). For max response: % is set by controls: 0 for no effect and ±100 for the full control effect. The settings on record: Five cell lines viability, CellTiter-Glo ATP luminescence, 48-72 h; max response: active compounds read low. A digest of the protocol:
(§2)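 Compounds were pin-transferred onto cells and incubated 48 or 72 hr at 37 degree Celsius, 95% humidity. CellTiter-Glo was added, plates sat 10 min at room temperature, then ATP-coupled luminescence was imaged as the viability read-out.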
(In general: Cellular ATP, detected with luciferase, serves as a proxy for viable cell number.)

In another test the test system is HEK293. The test is described as above. The conditions noted are these: Five cell lines viability, CellTiter-Glo ATP luminescence, 48-72 h; max response: active compounds read low. The method, boiled down: as §2
The test system of a further test is HaCat. The description is as above. The conditions noted are these: Five cell lines viability, CellTiter-Glo ATP luminescence, 48-72 h; max response: active compounds read low. The method, boiled down: as §2
The test system of another test is KB-3-1. The description is as above. The settings on record: Five cell lines viability, CellTiter-Glo ATP luminescence, 48-72 h; max response: active compounds read low. The method, boiled down: as §2
The next test deals with N140. The test can be described thus: qHTS profiling for inhibitors of Plasmodium falciparum proliferation (AID 504749). The conditions noted are these: P. falciparum in erythrocytes, SYBR Green DNA, 72 h; series mostly up to 28.7 µM. The method, boiled down: as §1
Another test deals with P93_24. The test is described as above. The conditions noted are these: P. falciparum in erythrocytes, SYBR Green DNA, 72 h; series mostly up to 28.7 µM. A digest of the protocol:
as §1

For a further test, the system named is P94_40. The test is described as above. The conditions noted are these: P. falciparum in erythrocytes, SYBR Green DNA, 72 h; series mostly up to 28.7 µM. The method, boiled down: as §1
For the next test, the system named is SC27B. The test is described as above. The settings on record: P. falciparum in erythrocytes, SYBR Green DNA, 72 h; series mostly up to 28.7 µM. A digest of the protocol: as §1
A further test concerns TAB109. The test is described as above. The settings on record: P. falciparum in erythrocytes, SYBR Green DNA, 72 h; series mostly up to 28.7 µM. The method, boiled down: as §1
The next test deals with TAB113. The description is as above. The conditions noted are these: P. falciparum in erythrocytes, SYBR Green DNA, 72 h; series mostly up to 28.7 µM. The method, boiled down:
as §1

The next test deals with TAB165. The description is as above. The conditions noted are these: P. falciparum in erythrocytes, SYBR Green DNA, 72 h; series mostly up to 28.7 µM. The method, boiled down: as §1

SMILES strings stand for the structures. “And” between values parts separate entries of the source, which are not always exact repeats. Equal values may be shown once. Results filed as inconclusive are left out. Values without a mark were called inactive. The source made the active and inactive calls. Calls come from the whole dose curve; as a rule, active = well fitted inhibition curve with a large enough effect; inconclusive = small, poorly fitted or top-dose-only effect; inactive = flat fitted curve, though single readings scatter.
Note: nearly all actives have a fitted effect of over 60% in size.
Potency is the fitted concentration of half-maximal effect.

In the case of `C[C@]12CCC(=O)C(O)=C1CC[C@@H]1[C@H]3CCC(=O)[C@@]3(C)CC[C@@H]12`, the Potency entry in the test with GB4, in the test with HB3, with ICS, with JCK, in the test on PAD and in the test with PC15 was “inactive” in each case. Also, the Potency entry with PC26, with PC49 and with W2 was “inactive” in each case. The max response with CRL-7250 was -0.395%; with HEK293 it was -10.2%; in the test with HaCat, -3.05%; in the test on KB-3-1, 3.15%.
In the case of `O=C1C(I)=CC(=C(c2cc(I)c(O)c(I)c2)c2ccccc2C(=O)O)C=C1I`, the result in the test on CRL-7250 and in the test with HaCat was inactive. The max response with HEK293 is -13.3%; in the test with KB-3-1, -3.52% and 5.85%.
`CN[C@@H]1Cc2cccc3[nH]c(=O)n(c23)C1`: the max response in the test on CRL-7250 is -16.3%; with HEK293, -16.4%; in the test on KB-3-1, 9.87%.
For the molecule `O=C(O)C(Cl)Cl`, the Potency entry in the test with GB4, with HB3, in the test with ICS, in the test with JCK, in the test on N140 and with P93_24 was “inactive” each time. Further, the Potency result with P94_40, in the test on PAD, with PC15, in the test with PC26, in the test on PC49 and with SC27B was “inactive” each time. Also, the Potency result with TAB109, with TAB113, with TAB165 and in the test on W2 was “inactive” in each case. Further, the result in the test with CRL-7250, in the test with HEK293 and in the test with HaCat was inactive. In addition, the max response in the test on KB-3-1 is -7.1% and -3.84%.
In the case of `CSCC[C@@H](NC(=O)[C@@H](Cc1ccccc1)NC(=O)CNC(=O)CNC(=O)[C@@H](N)Cc1ccc(O)cc1)C(=O)O`, the max response in the test with CRL-7250 was 2.24%; with HEK293, 3.52%; in the test on KB-3-1, 3.04%. Besides, the call with HaCat was inactive.
`COC(=O)c1cncn1C(C)c1ccccc1` (stereo not drawn): the Potency result in the test with GB4 and in the test on PC26 was “inactive” throughout. The max response in the test on CRL-7250 was -11.1%; with HEK293, -16.1%; with HaCat, -2.03%; in the test on KB-3-1, -9.65%.
In the case of `COC(C)(C)CCCC(C)C/C=C/C(C)=C/C(=O)OC(C)C` (stereo not drawn), the Potency with P93_24 is 8.91 µM (active); in the test with W2 it was 10.7 µM (active). Moreover, the Potency entry with SC27B and with TAB109 was “inactive” each time. Moreover, the max response in the test on CRL-7250 is 1.51%; in the test on HEK293 it was 3.25%; with KB-3-1, 3.28%. Moreover, the molecule was called inactive in the test on HaCat.
As to `S=C(NC1CCCCC1)N1CCC(c2cnc[nH]2)CC1`, the max response in the test on CRL-7250 was -0.728%; in the test on HEK293, -0.423%; in the test on HaCat, -12.4%; in the test with KB-3-1, -10.7%.
As for `CC(C)N(CCNC(=O)CN1CCCC1=O)C(C)C`, the max response was 4.66% and -0.977% in the test with CRL-7250; 4.1% and 1.15% with HEK293; -6.79% and -2.04% in the test with HaCat; -4.8% with KB-3-1. Moreover, the molecule was called inactive in the test on KB-3-1.
As for `COc1cc([C@@H]2c3cc4c(cc3[C@@H](O)C3COC(=O)C32)OCO4)cc(OC)c1O` (stereo partly drawn), the Potency was 0.0833 µM (active) in the test on CRL-7250, 0.0372 µM (active) in the test on HEK293 and 0.0662 µM (active) in the test on KB-3-1. Further, the max response in the test on HaCat was 3.35%.
As for `C#CC1(O)CCC2C3CCC4=CC(=O)CCC4(C)C3CCC21C` (stereo not drawn), the Potency result in the test with GB4, in the test on HB3, in the test with ICS, in the test on JCK, in the test with N140 and in the test with P93_24 was “inactive” each time. Also, the Potency entry in the test on P94_40, in the test on PAD, with PC15, in the test on PC26, in the test on PC49 and in the test with SC27B was “inactive” in each case. The Potency result in the test with TAB109, with TAB113, in the test on TAB165 and with W2 was “inactive” each time. Besides, the max response in the test with CRL-7250 was -20.8%; in the test with HEK293 it was -10.4%; with HaCat it was -0.0987%; in the test on KB-3-1, -11.2%.
As to `Cc1ccc(Cl)c(O)c1`, the Potency entry in the test with GB4, with HB3, in the test on ICS, in the test on JCK, in the test with N140 and in the test with P93_24 was “inactive” throughout. For the same molecule, the Potency result in the test on P94_40, in the test with PAD, in the test with PC15, in the test with PC26, in the test with PC49 and in the test on SC27B was “inactive” in each case. For the same molecule, the Potency entry in the test on TAB109, in the test with TAB113, with TAB165 and in the test with W2 was “inactive” in each case. For the same molecule, the max response in the test with CRL-7250 was 3.13%; in the test with HEK293, -16.6%; in the test with HaCat, -3.88%; with KB-3-1 it was -1.89%.
On to `O=[N+]([O-])c1ccc([As](=O)(O)O)cc1`, for which the Potency with GB4 was 8.49 µM (active); in the test on HB3 it was 12.6 µM (active); in the test with ICS, 8.91 µM (active); in the test on N140 it was 4.47 µM (active); in the test on P93_24, 5.01 µM (active); with P94_40, 7.08 µM (active). Also, the Potency in the test with PAD was 7.94 µM (active); in the test on PC26 it was 13.5 µM (active); in the test with SC27B, 4.47 µM (active); in the test with TAB109, 6.31 µM (active); in the test on TAB113, 7.08 µM (active); in the test on TAB165, 5.01 µM (active). In addition, in the test with W2, the Potency was 4.78 µM (active). Further, the result with CRL-7250, with HEK293 and in the test with HaCat was inactive. Also, the max response in the test on KB-3-1 was -9.29%.
